Reference: PubChem BioAssay (NCATS)
Values joined by “and” are separate entries in the source; they are usually repeats but may differ in a detail not shown here. Identical values can stand only once. Values without a mark were called inactive. Records with an inconclusive call do not appear. A call without a number means that no potency is given here. Active and inactive are the calls of the source. Unless noted, calls follow the shape of the dose curve; as a rule, active = well fitted curve in the direction sought with a large enough effect; inconclusive = small, poorly fitted or top-dose-only effect, or another doubt; inactive = no such curve, though single readings can be large; an effect the other way counts as inactive or inconclusive.

Assays:
Hek293T = experiment: Primary qHTS to identify gynecologic anti-cancer compounds using libraries of approved drugs and bioactive compounds (AID 1345084); settings: Gynecologic cancer cell panel viability, ATPlite luminescence, 48 h, control line for the selectivity index; series mostly up to 57.5 µM; also: nearly all actives have a fitted effect of over 55% in size
Procedure, shortened: (§1)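 48 h compound exposure at 37 C, 5% CO2; five-point qHTS. ATPlite luminescence readout of cell ATP.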

JEG-3 = experiment: as above; settings: Gynecologic cancer cell panel viability, ATPlite luminescence, 48 h; series mostly up to 57.5 µM
Procedure, shortened: as §1

OV90 = experiment: as above; settings: Gynecologic cancer cell panel viability, ATPlite luminescence, 48 h; series mostly up to 57.5 µM
Procedure, shortened: as §1

PA-1 = experiment: as above; settings: Gynecologic cancer cell panel viability, ATPlite luminescence, 48 h; series mostly up to 57.5 µM
Procedure, shortened: as §1

SKOV3 = experiment: as above; settings: Gynecologic cancer cell panel viability, ATPlite luminescence, 48 h; series mostly up to 57.5 µM
Procedure, shortened: as §1

Tov-21-G = experiment: as above; settings: Gynecologic cancer cell panel viability, ATPlite luminescence, 48 h; series mostly up to 57.5 µM
Procedure, shortened: as §1

Tov112D = experiment: as above; settings: Gynecologic cancer cell panel viability, ATPlite luminescence, 48 h; series mostly up to 57.5 µM
Procedure, shortened: as §1

[1] = Drug repurposing screens with cells derived from glioblastoma tumor samples (AID 1345199); settings: GBM patient neurospheres viability, ATP luminescence, 48 h; also: nearly all actives have a fitted effect of over 40% in size; also: potency is read from the fitted curve at half-maximal effect
Procedure, shortened: (§2)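 Four patient lines of CD133+ GBM neurospheres were screened at several concentrations; hits were retested in those lines plus three slower-growing GBM lines, using 48-hour treatment and ATP-based viability.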

astro = experiment: as above; settings: viability, ATP luminescence, 48 h; series mostly up to 45.9 µM
Procedure, shortened: as §2

[2] = biological target: Nuclear receptor subfamily 1 group I member 2 (Rattus norvegicus) (UniProt Q9R1A7); experiment: qHTS assay for small molecule activators of the rat pregnane X receptor (rPXR) signaling pathway (AID 651751; call rule not given here); settings: rPXR reporter cells, luciferase (One-Glo), 24 h
[3] = qHTS assay for small molecule activators of the human pregnane X receptor (PXR) signaling pathway (AID 720659; call rule not given here)
[4] = qHTS assay to identify inhibitors of the type 1 interferon - major histocompatibility complex class I in skeletal muscle: Counter screen cell viability and HiBit confirmation (AID 1347412); settings: iHSKM muscle cells + IFN-b, HiBiT or CellTiter-Glo, 24 h; Potency: HiBiT; Viability, at 45.9 µM (top of the series); also: nearly all actives have a fitted effect of over 60% in size
Procedure, shortened: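 After 24 h with human IFN-beta (4 ng/ml) and compound titrations (top 46 uM final, 1:3, 12 points), HLA-B HiBit myoblasts were lysed for either Nano-Glo HiBiT luminescence or CellTiter Glo viability on paired plates.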

[5] = at 45.9 µM (top of the series), tumour line B
[6] = at 45.9 µM (top of the series), tumour line D
[7] = at 46 µM (top of the series), tumour line A
[8] = at 46.1 µM (top of the series), tumour line C

Nuclear receptor subfamily 1 group I member 2 (Rattus norvegicus), sequence (Q9R1A7 whole entry, looked up): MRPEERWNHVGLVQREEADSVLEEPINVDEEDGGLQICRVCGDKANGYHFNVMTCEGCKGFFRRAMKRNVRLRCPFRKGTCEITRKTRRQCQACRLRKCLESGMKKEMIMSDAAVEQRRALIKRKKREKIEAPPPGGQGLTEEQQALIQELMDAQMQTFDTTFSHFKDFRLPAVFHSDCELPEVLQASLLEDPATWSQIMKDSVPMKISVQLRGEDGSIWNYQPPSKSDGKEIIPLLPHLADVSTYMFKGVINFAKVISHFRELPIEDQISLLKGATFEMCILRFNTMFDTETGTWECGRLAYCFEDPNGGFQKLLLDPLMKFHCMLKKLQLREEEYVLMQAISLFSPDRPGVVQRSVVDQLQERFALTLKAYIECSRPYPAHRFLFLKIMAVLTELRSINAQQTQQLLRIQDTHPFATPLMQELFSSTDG

SMILES | Potency (Hek293T) | Potency (JEG-3) | Potency (OV90) | Potency (PA-1) | Potency (SKOV3) | Potency (Tov-21-G) | Potency (Tov112D) | activity, negative = cell killing [1, 5] | activity, negative = cell killing [1, 6] | activity, negative = cell killing [1, 7] | activity, negative = cell killing [1, 8] | Potency (astro) | max response [2] | outcome [3] | Potency ([1]; tumour line A) | Potency ([1]; tumour line D) | Potency [4]
CC(=O)Nc1ccc(CC(=O)O)cc1 | inactive | inactive | inactive | inactive | inactive | inactive | inactive | 0.59% | -5.02% | -20.1% | 3.56% | inactive | – | – | – | – | –
CCOC(=O)[C@H](CCc1ccccc1)N[C@@H](C)C(=O)N1[C@H](C(=O)O)C[C@@H]2CCC[C@@H]21 | inactive | inactive | inactive | inactive | inactive | inactive | inactive | -17.1% | 6.01% | – | -13.2% | inactive | – | – | – | – | –
CCOc1ccccc1C(N)=O | inactive | inactive | inactive | inactive | inactive | inactive | inactive | -5.35% | -0.0314% | -26.8% | -1.96% | inactive | 2.38% | inactive | – | – | –
O=C1c2cccc3c2[C@H](CCC3)CN1[C@@H]1CN2CCC1CC2 | inactive | inactive | inactive | inactive | inactive | inactive | inactive | -28.4% | – | – | – | inactive | – | – | 11.2 µM (active) | 11.2 µM (active) | –
CCCCCCCCCCCCCCCC(=O)O | inactive | inactive | inactive | inactive | inactive | inactive | inactive | -2.37% | 1.78% | -27.9% | 2.94% | inactive | -0.866% | inactive | – | – | –
NCCNc1cccc2ccccc12 | inactive | inactive | inactive | inactive | inactive | inactive | inactive | -17.3% | -24.3% | – | -28% | inactive | -3.2% and 4.24% | – | 20 µM (active) | – | –
CN(C)CCN1C(=O)c2ccccc2N(C)c2ccccc21 | inactive | inactive | inactive | inactive | inactive | inactive | inactive | -10.1% | -18.4% | – | 4.2% | inactive | – | – | – | – | –
CC(C)=CCOc1ccc(/C=C/C(=O)c2ccc(OCC=C(C)C)cc2OCC(=O)O)cc1 | inactive | inactive | inactive | inactive | inactive | inactive | inactive | 16% | -25.2% | – | -4.09% | 31.6 µM (active) | – | – | – | – | –
Cc1c[nH]c2ccccc12 | inactive | inactive | inactive | inactive | inactive | inactive | inactive | -3.32% | -13.8% | – | -16.3% | inactive | – | – | – | – | –
COc1ccc(/C=N/NC(=O)c2ccncc2)cc1OC | inactive | inactive | inactive | inactive | inactive | inactive | inactive | -3.24% | -6.28% | – | -25% | inactive | – | – | – | – | –
CC1=C(C(=O)O)N2C(=O)[C@@H](NC(=O)[C@H](N)c3ccccc3)[C@H]2SC1 | inactive | inactive | inactive | inactive | inactive | inactive | inactive | -0.246% | -6.88% | -19.6% | -1.45% | inactive | – | – | – | – | inactive
CCCCCCCCOc1ccc(C(=O)c2ccccc2)c(O)c1 | inactive | inactive | inactive | inactive | inactive | inactive | inactive | -18.7% | -9.16% | – | -24.6% | inactive | -1.61% | inactive | – | – | –
CCNC(=O)/C=C/c1cccc(Br)c1 | inactive | inactive | inactive | inactive | inactive | inactive | – | -10.7% | -16% | – | -17.6% | – | – | – | – | – | –
O=C(Nc1ccc([N+](=O)[O-])cc1)Nc1ccc([N+](=O)[O-])cc1 | inactive | inactive | inactive | inactive | inactive | inactive | inactive | – | -14.3% | – | -15.7% | inactive | – | – | – | – | –
COc1cc(C(=O)N2CCCCCCC2)cc(OC)c1OC | inactive | inactive | inactive | inactive | inactive | inactive | inactive | -16.1% | -20.1% | – | – | inactive | – | – | – | – | –
C=CCN1CCc2nc(N)sc2CC1 | inactive | inactive | inactive | inactive | inactive | inactive | inactive | -26.9% | -19.4% | – | -3.6% | inactive | – | – | – | – | –
C#C[C@]1(OC(C)=O)CC[C@H]2[C@@H]3CCC4=C/C(=N/O)CC[C@@H]4[C@H]3CC[C@@]21CC | inactive | inactive | inactive | inactive | inactive | – | – | – | – | – | -21.9% | – | – | – | 8.91 µM (active) | – | –
C#C[C@]1(O)CC[C@H]2[C@@H]3[C@H](C)CC4=C(CCC(=O)C4)[C@H]3CC[C@@]21C | inactive | inactive | inactive | inactive | inactive | inactive | inactive | -14.2% | – | – | – | inactive | – | – | 31.6 µM (active) | – | –
CCC(C(=O)OCCOCCN(CC)CC)c1ccccc1 (stereo not drawn) | inactive | inactive | inactive | inactive | inactive | inactive | inactive | – | – | – | -29.9% | inactive | – | – | 14.1 µM (active) | – | –
COc1ccc(C(=O)c2ccccc2)c(O)c1 | inactive | inactive | inactive | inactive | inactive | inactive | inactive | 1.18% | -2.35% | – | -6.38% | inactive | 7.56% and 2.38% | – | – | – | –
CN1CCN(c2c(F)cc3c(=O)c(C(=O)O)cn4c3c2SCC4)CC1 | inactive | inactive | inactive | inactive | inactive | inactive | inactive | -10.6% | – | – | -19.6% | inactive | – | – | – | – | –
Cc1cccc(C)c1NC(=O)CN1CCCC1 | inactive | inactive | inactive | inactive | inactive | inactive | inactive | -9.15% | 5.92% | – | -8.15% | inactive | – | – | – | – | –
CCCCCCCC/C=C\CCCCCCCCN | inactive | inactive | inactive | inactive | inactive | inactive | inactive | -5.85% | -1.47% | – | -19.7% | inactive | 3.35% | inactive | – | – | –
